# Laboratory results as given in the supplement of paper PMC6609913.
# Where a name gives a salt, the structure may show the parent alone. ± gives the standard deviation of the averaged measurements. The full ranking holds about 1,300 compounds; the median of “normalised cell viability” is about 1, and the lowest 2% start at about 0.14. This is one part of a sample in which the lowest values are shown more often than they occur.
# Tested on: V-C8 (BRCA2-deficient hamster cells)
# Experiment: normalised cell viability (fraction of plate median); higher = more viable cells (less toxic)
# Details: 5 µM
# Method in brief: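 In two screens, library drugs at 5 μM were given for 3 days (screen 1) or 6 days (screen 2) to hamster V-C8 cells without BRCA2 and V-C8 cells with BRCA2 restored, seeded 24 h earlier in 96-well plates. A resazurin assay gave the cell viability readout, expressed as modified robust per cent of sample against the plate median, with triplicate wells averaged.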
Structure (SMILES),normalised cell viability (treatment time: 3 days),normalised cell viability (treatment time: 6 days)
CCN(CC)CCOC(=O)C(c1ccccc1)C1CCCCC1 (centres undefined) [Drofenine hydrochloride],1.02 ± 0.038,1.02 ± 0.07
COC(=O)Nc1nc2ccc(SC(C)C)cc2[nH]1 [Methiazole],0.214 ± 0.0082,0.221 ± 0.025
Cc1ccccc1C(OCCN(C)C)c1ccccc1 (centres undefined) [Orphenadrine hydrochloride],1.05 ± 0.14,0.964 ± 0.14
COc1cccc2c1C(=O)c1c(O)c3c(c(O)c1C2=O)C[C@@](O)(C(C)=O)C[C@@H]3O[C@H]1C[C@H](N)[C@H](O)[C@H](C)O1 [Daunorubicin hydrochloride],0.141 ± 0.011,0.124 ± 0.0055
Nc1ccc(O)c(C(=O)O)c1 [Mesalamine],1.09 ± 0.028,1.14 ± 0.27
COC(=O)Nc1nc2cc(Sc3ccccc3)ccc2[nH]1 [Fenbendazole],0.187 ± 0.0098,0.181 ± 0.013
CC(CN(C)C)C(C)(O)Cc1ccc(Cl)cc1 (centres undefined) [Clobutinol hydrochloride],1.05 ± 0.13,1.11 ± 0.064
Cc1cc(N)c2ccccc2[n+]1CCCCCCCCCC[n+]1c(C)cc(N)c2ccccc21 [Dequalinium dichloride],0.171 ± 0.0032,0.162 ± 0.013
N=C(NCCCCCCNC(=N)NC(=N)Nc1ccc(Cl)cc1)NC(=N)Nc1ccc(Cl)cc1 [Chlorhexidine],0.129 ± 0.0057,0.101 ± 0.0054
COc1cccc(N(C)C(=S)Oc2ccc3c(c2)CCCC3)n1 [Liranaftate],0.805 ± 0.038,0.74 ± 0.046
CCCCCNC(=N)N/N=C/c1c[nH]c2ccc(OC)cc12 [Tegaserod maleate],0.124 ± 0.011,0.164 ± 0.016
"CC(C)NCC(O)c1ccc(O)c(O)c1 (single isomer, unassigned; (+)) [(+)-Isoproterenol (+)-bitartrate salt]",1.028 ± 0.0063,0.926 ± 0.063
CN(C)CCOc1ccc(/C(=C(/CCCl)c2ccccc2)c2ccccc2)cc1 [Toremifene],0.716 ± 0.067,0.875 ± 0.052
"OCC(O)CN1CCN(c2ccccc2)CC1 (racemic) [Dropropizine (R,S)]",0.964 ± 0.051,1.01 ± 0.057
"C[C@@]1(O)CCOC(=O)C1 [Mevalonic-D, L acid lactone]",1.12 ± 0.05,1.05 ± 0.18
CN[C@H](CC(C)C)C(=O)N[C@H]1C(=O)N[C@@H](CC(N)=O)C(=O)N[C@H]2C(=O)N[C@H]3C(=O)N[C@H](C(=O)N[C@H](C(=O)O)c4cc(O)cc(O)c4-c4cc3ccc4O)[C@H](O)c3ccc(c(Cl)c3)Oc3cc2cc(c3O[C@@H]2O[C@H](CO)[C@@H](O)[C@H](O)[C@H]2O[C@H]2C[C@](C)(N)[C@H](O)[C@H](C)O2)Oc2ccc(cc2Cl)[C@H]1O [Vancomycin hydrochloride],0.159 ± 0.01,0.141 ± 0.0064

Structure (SMILES),normalised cell viability (treatment time: 3 days),normalised cell viability (treatment time: 6 days)
CCCCc1cc2ccccc2c(OCCN(C)C)n1 [Dimethisoquin hydrochloride],1.03 ± 0.087,1.04 ± 0.05
CC(=C(CCO)SSCC1CCCO1)N(C=O)Cc1cnc(C)nc1N (stereo in doubt) [Fursultiamine Hydrochloride],1.03 ± 0.025,1.03 ± 0.0084
C=C(NC(=O)C(=C)NC(=O)c1csc(C2=N[C@@H]3c4csc(n4)[C@H]4NC(=O)c5csc(n5)[C@H]([C@](C)(O)[C@@H](C)O)NC(=O)[C@H]5CSC(=N5)/C(=C/C)NC(=O)[C@H]([C@@H](C)O)NC(=O)c5csc(n5)[C@]3(CC2)NC(=O)[C@H](C)NC(=O)C(=C)NC(=O)[C@H](C)NC(=O)[C@H]([C@@H](C)CC)N[C@@H]2C=Cc3c([C@H](C)O)cc(nc3[C@H]2O)C(=O)O[C@@H]4C)n1)C(N)=O [Thiostrepton],0.14 ± 0.011,0.126 ± 0.0091
Nc1c2ccccc2nc2ccccc12 [Aminacrine],0.127 ± 0.015,0.164 ± 0.015
CN1CCN(c2c(F)cc3c(=O)c(C(=O)O)cn(CCF)c3c2F)CC1 [Fleroxacin],0.982 ± 0.046,0.977 ± 0.051
COc1cccc2c1C(=O)c1c(O)c3c(c(O)c1C2=O)C[C@@](O)(C(=O)CO)C[C@@H]3O[C@H]1C[C@H](N)[C@@H](O)[C@H](C)O1 [Epirubicin hydrochloride],0.123 ± 0.013,0.163 ± 0.016
Cc1ncc([N+](=O)[O-])n1CCO [Metronidazole],0.914 ± 0.088,1.04 ± 0.058
COc1ccccc1OCC(O)CN1CCN(CC(=O)Nc2c(C)cccc2C)CC1 (centres undefined) [Ranolazine],1.04 ± 0.054,0.967 ± 0.086
CN1CCCN=C1/C=C/c1cccs1 [Pyrantel tartrate],1.06 ± 0.019,1.02 ± 0.079
CN1CCCC(CC2c3ccccc3Sc3ccccc32)C1 (centres undefined) [Metixene hydrochloride],0.57 ± 0.02,0.69 ± 0.052
C#CCN(C)CCCOc1ccc(Cl)cc1Cl [Clorgyline hydrochloride],1.11 ± 0.063,1.019 ± 0.0054
COc1cccc2c1C(=O)c1c(O)c3c(c(O)c1C2=O)C[C@@](O)(C(=O)CO)C[C@@H]3O[C@H]1C[C@H](N)[C@H](O)[C@H](C)O1 [Doxorubicin hydrochloride],0.127 ± 0.0054,0.113 ± 0.0072
COc1ccc2c(c1)C(=O)N(CCc1ccc(S(=O)(=O)NC(=O)NC3CCCCC3)cc1)C(=O)C2(C)C [Gliquidone],1.05 ± 0.077,1.08 ± 0.049
CN(C)[C@@H]1C(O)=C(C(N)=O)C(=O)[C@@]2(O)C(O)=C3C(=O)c4c(O)cccc4[C@@](C)(O)[C@H]3[C@H](O)[C@@H]12 [Oxytetracycline dihydrate],0.991 ± 0.015,0.945 ± 0.05
N#Cc1ccc(C2CCCc3cncn32)cc1 (centres undefined) [Fadrozole hydrochloride],1.01 ± 0.087,0.97 ± 0.079
Cc1cc(NC(=O)C2=C(O)c3ccccc3S(=O)(=O)N2C)no1 [Isoxicam],1.04 ± 0.06,1.06 ± 0.042
